PubChem BioAssay (EPA / NIEHS)
Results filed as inconclusive are left out. Activity calls are given as the source filed them. The calls were made as follows: active = hit-call score of the fitted dose curve at least 0.9, where 1 is the maximum; inconclusive = response in the unintended direction; inactive = score below 0.9.

These molecules were tested on xenobiotic metabolism (CYP1A2), CYP1A2 (gene 1544) (assay: CLD_CYP1A2_6hr: CellzDirect (CLD) Gene Expression Assay for xenobiotic metabolism (CYP1A2) at 6 hours (AID 2283663);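 as to AC50: potency is for induction meaning a rise in mRNA above DMSO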).
Experimental: CLD_6hr is a cell-based, multiplexed-readout assay that uses hepatocyte, a human liver primary cell, with measurements taken at 6 hours after chemical dosing in a 96-well plate.CLD_CYP1A2_6hr is one of 16 assay component(s) measured or calculated from the CLD_6hr assay. It is designed to make measurements of mRNA induction, a form of inducible reporter, as detected with chemiluminescence signals by Quantitative Nuclease Protection Assay (qNPA) technology.Data from the assay component CLD_CYP1A2_6hr was analyzed at the endpoint, CLD_CYP1A2_6hr, in the positive analysis fitting direction relative to DMSO as the negative control and baseline of activity. Using a type of inducible reporter, gain-of-signal activity can be used to understand changes in the reporter gene as they relate to the gene CYP1A2. Furthermore, this assay endpoint can be referred to as a primary readout. To generalize the intended target to other relatable targets, this assay endpoint is annotated to the cyp intended target family, where subfamily is xenobiotic metabolism.
Human hepatocyte cultures were treated daily for two consecutive days with fresh dosing solutions containing appropriate concentrations of the 320 ToxCast chemicals (chemical identities were blinded to CellzDirect and other ToxCast collaborators), vehicle control (0.2% DMSO), and positive control inducers as summarized in Table 1. Due to the large number of treatment groups and chemicals examined, the ToxCast chemicals were divided into two groups (spanning two independent cultures of hepatocytes from separate donor preparations (Hu778: ToxCast plates 1 and 2; Hu776: ToxCast plates 3 and 4). Each preparation of human hepatocyte cultures was treated with respective vehicle control, medium only control, set of six positive controls/reference chemicals for the five hepatic receptor pathways, and a subset of eight of the ToxCast chemicals (indoxacarb, pyrithiobac-sodium, norflurazon, cyhalofop-butyl, methomyl, thiram, acetochlor, and propiconazole). These replicate data, coupled with internal replicates designed within the blinded ToxCast chemical library, provided additional data to evaluate interindividual differences between hepatocyte preparations and their potential impact on chemical profiles.Cell morphology and integrity were evaluated using phase-contrast microscopy as an indicator of hepatocyte cell health (Tyson & Green, 1987). Cultures for each treatment group (i.e., media, vehicle [0.2% DMSO], positive control inducers [multiple concentrations], and the ToxCast chemicals [multiple concentrations]) were observed and cell morphology was assessed relative to vehicle control cultures at each harvest time point (0, 6, 24, or 48 h). […] Images were evaluated at the conclusion of the study to assess changes in cell integrity and account for the effects of chemical exposure on uncharacteristic changes in concentration-dependent gene expression profiles. The results from these determinations of apparent cytotoxicity were annotated (yes/no) alongside the corresponding qNPA data for reference.At the conclusion of each treatment period, hepatocyte cultures (96-well) were washed with 1 volume of HBSS, lysed by addition of 25 ul ArrayPlate lysis buffer (HTG, Tucson, AZ), and 70 ul/well of Denaturation Oil, denatured by incubation at 95C for 10 min, and frozen at approximately -70C until analysis by nuclease protection assay (qNPA) (Roberts et al., 2007). For qNPA analysis, cell lysates were thawed at 50C for approximately 30 min, qNPA probes were added, and samples were incubated at 95C for 10 min to begin the detection process by denaturing the target RNA, dissociating the duplexes and secondary structure hybridization. At the conclusion of the hybridization period, S1 nuclease reagent was added to each sample to digest all nonprotected nucleotides at 50C for 60-90 min. […]

For CSC(=O)c1cccc2nnsc12, which AC50 is on record?
Its AC50 is 33300 nM (active).

Which outcome does the source give for CCOC(=O)COc1cc(-n2ncc(C(F)(F)F)c(C)c2=O)c(F)cc1Cl here?
The outcome was “inactive”.

With Oc1ccc(C(c2ccc(O)cc2)C(Cl)(Cl)Cl)cc1 as the molecule, how does the AC50 read?
The AC50 was 266 nM (active).

With c1ccc2[nH]c(-c3cscn3)nc2c1 as the molecule, how does the AC50 read?
The AC50 was 5820 nM (active).

How did the AC50 turn out when COC(=O)c1c(Cl)nn(C)c1S(=O)(=O)NC(=O)Nc1nc(OC)cc(OC)n1 was run?
Its AC50 is 2540 nM (active).

Which outcome does the source give for CCSC(=O)N(CC(C)C)CC(C)C here?
The outcome was “inactive”.

How did the outcome turn out when COC(=O)c1ccccc1C(=O)O was run?
Its outcome is “inactive”.

CCCCC(CC)COC(=O)c1ccccc1C(=O)O (stereo not given) was tested. Which outcome did it give?
The outcome was “inactive”.

With CCC(C)OC(=O)N1CCCCC1CCO (stereo not given) as the molecule, how does the outcome read?
Its outcome is “inactive”.

For CCOC(=O)[C@H](C)Oc1ccc(Oc2nc3ccc(Cl)cc3o2)cc1, which outcome is on record?
Its outcome is “inactive”.

For CCCOC(=O)c1ccc(C(=O)OCCC)nc1, which outcome is on record?
The outcome was “inactive”.

For CCOC(=O)C(C)Oc1ccc(Oc2cnc3cc(Cl)ccc3n2)cc1 (stereo not given), which outcome is on record?
Its outcome is “inactive”.

With COc1nc(C)nc(NC(=O)NS(=O)(=O)c2ccccc2OCCCl)n1 as the molecule, how does the outcome read?
The outcome was “inactive”.

CC1(C)C(C=C(Cl)Cl)C1C(=O)OCc1cccc(Oc2ccccc2)c1 (stereo not given) was tested. Which outcome did it give?
The outcome was “inactive”.

With COC(=O)c1ccccc1S(=O)(=O)NC(=O)Nc1nc(OC(F)F)cc(OC(F)F)n1 as the molecule, how does the outcome read?
Its outcome is “inactive”.

With COc1c(Cl)ccc(Cl)c1C(=O)O as the molecule, how does the outcome read?
Its outcome is “inactive”.

For CCCN(CCC)c1c([N+](=O)[O-])cc(C(F)(F)F)c(N)c1[N+](=O)[O-], which outcome is on record?
Its outcome is “inactive”.

With CCOC(=O)C(C)Oc1ccc(Oc2nc3ccc(Cl)cc3o2)cc1 (stereo not given) as the molecule, how does the outcome read?
The outcome was “inactive”.

N#CSCSc1nc2ccccc2s1 was tested. Which outcome did it give?
The outcome was “inactive”.

How did the outcome turn out when CCCCCOC(=O)COc1cc(N2C(=O)C3=C(CCCC3)C2=O)c(F)cc1Cl was run?
Its outcome is “inactive”.

Which outcome does the source give for CCCCC(CC)CN1C(=O)C2C3C=CC(C3)C2C1=O (stereo not given) here?
The outcome was “inactive”.

For COC(=O)c1cccc(C)c1S(=O)(=O)NC(=O)Nc1nc(OCC(F)(F)F)nc(N(C)C)n1, which AC50 is on record?
The AC50 was 5980 nM (active).

With CCCCOC(=O)C(C)Oc1ccc(Oc2ccc(C(F)(F)F)cn2)cc1 (stereo not given) as the molecule, how does the outcome read?
Its outcome is “inactive”.

How did the outcome turn out when CC(C)(c1ccc(O)cc1)c1ccc(O)cc1 was run?
The outcome was “inactive”.

Which outcome does the source give for S=C([S-])NCCNC(=S)[S-].[Mn+2] here?
The outcome was “inactive”.

CCCOC(=O)NCCCN(C)C was tested. Which outcome did it give?
The outcome was “inactive”.

How did the outcome turn out when OB(O)O was run?
The outcome was “inactive”.

Which AC50 does the source give for O=C(Nc1ccc([N+](=O)[O-])cc1Cl)c1cc(Cl)ccc1O here?
Its AC50 is 163 nM (active).

With COC(=O)CSc1cc(N=c2sc(=O)n3n2CCCC3)c(F)cc1Cl as the molecule, how does the outcome read?
The outcome was “inactive”.

CCCCOC(=O)[C@@H](C)Oc1ccc(Oc2ccc(C(F)(F)F)cn2)cc1 was tested. Which outcome did it give?
The outcome was “inactive”.

With CCCCCCC(C)OC(=O)COc1nc(F)c(Cl)c(N)c1Cl (stereo not given) as the molecule, how does the outcome read?
The outcome was “inactive”.

With S=C(S)NCCNC(=S)S.[Mn+2].[S-]C([S-])=NCCN=C([S-])[S-].[Zn+2] as the molecule, how does the AC50 read?
Its AC50 is 2750 nM (active).

How did the outcome turn out when COC(=O)c1ccc(I)cc1S(=O)(=O)NC(=O)Nc1nc(C)nc(OC)n1 was run?
Its outcome is “inactive”.

How did the outcome turn out when CC(C)(C)[C@@H](O)[C@@H](Cc1ccc(Cl)cc1)n1cncn1 was run?
The outcome was “inactive”.

With COCCO as the molecule, how does the outcome read?
Its outcome is “inactive”.

CN(C)C(=O)Nc1ccc(Cl)c(Cl)c1 was tested. Which AC50 did it give?
The AC50 was 3050 nM (active).

For CCC(O)=C1C(=O)CC(C(=O)O)CC1=O (stereo not given), which AC50 is on record?
Its AC50 is 1890 nM (active).

Which outcome does the source give for O=C(O)C1(C(=O)Nc2ccc(Cl)cc2Cl)CC1 here?
Its outcome is “inactive”.

CCCN(CCC)C(=O)SCC was tested. Which outcome did it give?
The outcome was “inactive”.

For CCN(Cc1c(F)cccc1Cl)c1c([N+](=O)[O-])cc(C(F)(F)F)cc1[N+](=O)[O-], which AC50 is on record?
The AC50 was 1740 nM (active).
